A number with no mark means an inactive call. Active and inactive are the calls of the source. No stated cut-off is given here; in the data, active means IC50 below about 90 µM; inactive means the rest.

The nature of this assay: DNA binding via SYBR dye displacement, late-stage follow-up, artefact control for HCV NS3 helicase inhibitor project, biochemical, fluorescence (AID 623970).
Usually IC50 stands for the concentration needed to halve the response being measured. As for `COc1ccc(NC(=O)Nc2ccc(-c3nc4ccc(-c5nc6ccc(C)c(S(=O)(=O)O)c6s5)cc4s3)cc2)cc1`, the IC50 was 73 µM (active).
Take `Cc1cc2sc(-c3ccc4nc(-c5ccc(N)cc5)sc4c3)nc2cc1S(=O)(=O)O`: the IC50 was 32 µM (active).
For `Cc1ccc2nc(-c3ccc(NC(=O)c4ccc(NC(=O)c5ccccc5)cc4)cc3)sc2c1S(=O)(=O)O`, the IC50 was greater than 100 µM.
Regarding `Cc1ccc2nc(-c3ccc4nc(-c5ccc6nc(-c7ccc(N)cc7)sc6c5)sc4c3)sc2c1S(=O)(=O)O` (tested in a mixture with another compound), the IC50 is 43 µM (active).
Next, `Cc1ccc2nc(-c3ccc(NC(=O)c4ccc(NC(=S)Nc5ccccc5)cc4)cc3)sc2c1S(=O)(=O)O`: greater than 100 µM; `CN1CCN(Cc2cc(CN3CCN(C)CC3)c(O)c(=O)c(CN3CCN(C)CC3)c2)CC1`: 72 µM (active).
With `NS(=O)(=O)c1ccc2nc(NC(=O)c3ccc4ncsc4c3)sc2c1`, the IC50 was greater than 100 µM.
For `Cc1ccc2nc(-c3ccc4nc(-c5ccc(N(C)C(=O)c6ccc7ccccc7c6)cc5)sc4c3)sc2c1S(=O)(=O)O`, the IC50 is greater than 100 µM.
As for `Cc1cc2sc(-c3ccc(N)cc3)nc2cc1S(=O)(=O)O`, the IC50 is greater than 100 µM.
For `Cc1ccc2nc(-c3ccc4nc(-c5ccc(NC(=O)c6cccc(Cl)c6)cc5)sc4c3)sc2c1S(=O)(=O)O`, the IC50 was greater than 100 µM.
To `Cc1ccc2nc(-c3ccc4nc(-c5ccc(NC(=O)c6cccc(C(F)(F)F)c6F)cc5)sc4c3)sc2c1S(=O)(=O)O` belongs greater than 100 µM.
Next, `Cc1ccc2nc(-c3ccc4nc(-c5ccc(NC(=O)c6ccc(NC(=O)OCC7c8ccccc8-c8ccccc87)cc6)cc5)sc4c3)sc2c1S(=O)(=O)O`: 6 µM (active).
To `COC(=O)c1ccc(C(=O)Nc2ccc(-c3nc4ccc(-c5nc6ccc(C)c(S(=O)(=O)O)c6s5)cc4s3)cc2)cc1` belongs greater than 100 µM.
Regarding `Cc1ccc2nc(-c3ccc4nc(-c5ccc(NC(=O)c6cc(F)ccc6C(F)(F)F)cc5)sc4c3)sc2c1S(=O)(=O)O`, the IC50 is greater than 100 µM.
To `Cc1ccc2nc(-c3ccc4nc(-c5ccc(NC(=O)c6ccc(N)cc6)cc5)sc4c3)sc2c1S(=O)(=O)O` belongs 55 µM (active); to `Cc1ccc2nc(-c3ccc4nc(-c5ccc(NC(=O)c6cc(F)cc(C(F)(F)F)c6)cc5)sc4c3)sc2c1S(=O)(=O)O`, greater than 100 µM; to `O=C(CCCCCCC(=O)Nc1ccc(-c2nc3ccccc3[nH]2)cc1)Nc1ccc(-c2nc3ccccc3[nH]2)cc1`, 14 µM (active).
For `Cc1ccc2nc(-c3ccc4nc(-c5ccc(NC(=O)c6ccc(C(F)(F)F)cc6)cc5)sc4c3)sc2c1S(=O)(=O)O`, the 50% inhibitory concentration (IC50) was 29 µM (active).
Next, `Cc1ccc2nc(-c3ccc(NC(=O)c4ccc(NC(=O)c5ccc(NC(=O)OCC6c7ccccc7-c7ccccc76)cc5)cc4)cc3)sc2c1S(=O)(=O)O`: greater than 100 µM; `Cc1cc(C(O)(c2ccc(Nc3ccccc3)cc2)c2ccc(Nc3ccc(S(=O)(=O)O)cc3)cc2)ccc1N` (centres undefined): 17 µM (active).
To `Cc1ccc2nc(-c3ccc(NC(=O)c4ccc(NC(=O)Nc5ccccc5)cc4)cc3)sc2c1S(=O)(=O)O` belongs greater than 100 µM; to `Cc1ccc2nc(-c3ccc4nc(-c5ccc(NCc6ccccc6)cc5)sc4c3)sc2c1S(=O)(=O)O`, 27 µM (active).
Next, `Cc1ccc2nc(-c3ccc(NC(=O)c4ccc(C(F)(F)F)cc4)cc3)sc2c1S(=O)(=O)O`: greater than 100 µM; `Cc1ccc2nc(-c3ccc4nc(-c5ccc(NC(=O)Nc6ccc(Cl)cc6)cc5)sc4c3)sc2c1S(=O)(=O)O`: 8 µM (active).
